Assay [1] has as its system Human papillomavirus type 1a protein E7 (residues 44-93). The experiment in a line: HPV1a E7 fragment binders on microarrays, primary screen, biochemical, small-molecule microarray, residues 44-93, 635 nm fluorescence (AID 1108).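 Note: E7 fragment applied at 1 µg/mL in TBST for 1 h at 4 C; score combines spot fluorescence with its signal to noise ratio.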 The following applies: small-molecule microarray binding, fluorescence 635 nm; higher = more signal.
Assay [2] in a line: modulators of HCV replicon luciferase signal, primary screen, HCV replication inhibitor project, Huh7 cells, luciferase reporter (AID 1109).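 Note: huh7 hepatoma cells harbouring a luciferase neomycin HCV replicon reporter; luciferase luminescence as measure of HCV replicon replication; test concentration not given here.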 The settings on record: 48 h, higher = more signal.
Assay [3] concerns the target Left-right determination factor 2 (Homo sapiens) (UniProt O00292). As to the kind of experiment: LEFTY2 binders on small-molecule microarrays, primary screen, biochemical, small-molecule microarray, 635 nm fluorescence scan (AID 1110). The following applies: LEFTY2 binding, higher = more signal.
Assay [4] has as its target Calmodulin-1 (Homo sapiens) (UniProt P0DP23). The experiment in a line: CALM1 binders on microarrays, EGTA buffer, profiling panel, biochemical, small-molecule microarray, Cy5-labelled CALM1 (AID 1111).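 Note: labelled calmodulin applied in Tris saline Tween buffer holding calcium plus EGTA and DTT.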 The settings on record: Cy5-CALM1 binding fluorescence, higher = more signal.
The target is the same in assay [5]. The experiment in a line: calcium-bound CALM1 binders on microarrays, profiling panel, artefact control for SMM control-protein annotation, biochemical, small-molecule microarray, Cy5-labelled CALM1, plus calcium (AID 1112).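 Note: score merges spot fluorescence with signal to noise from triplicate slides.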 The following applies: Cy5-CALM1 binding fluorescence, higher = more signal.
Assay [6] can be described thus: small-molecule microarray binders of probe aWnt5a, primary screen, biochemical, biotinylated probe, 635/667 nm fluorescence (AID 1113).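 Note: score merges 667 nm fluorescence intensity with signal-to-noise per printed feature.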 The settings on record: higher = more signal.
The nature of assay [7]: small-molecule microarray binders of probe aShh, primary screen, biochemical, biotinylated probe, 635/667 nm fluorescence (AID 1114).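 Note: probe is biotin-labelled aShh protein from a stem cell growth factor screen; measures binding of labelled protein to compounds printed on the slide; score merges feature fluorescence at 667 nm with signal-to-noise.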 The settings on record: higher = more signal.
The nature of assay [8]: small-molecule microarray binders of probe aNog, primary screen, biochemical, biotinylated probe, 635/667 nm fluorescence (AID 1115).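 Note: probe is biotinylated aNog protein used at 0.15 µg/mL for 1 h at 4 C; z-score combines 667 nm fluorescence of each spot with its signal to noise.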 The following applies: higher = more signal.
In assay [9] the target is Torsin-1A-interacting protein 1 (Homo sapiens) (UniProt Q5JTV8). The experiment in a line: LAP1 binders from COS7 cell lysate, primary screen, small-molecule microarray, 635/667 nm fluorescence (AID 1116). The following applies: COS7-hLAP1 lysate binding, 635 nm fluorescence, higher = more signal.
Torsin-1A-interacting protein 1 (Homo sapiens), sequence (Q5JTV8 whole entry, looked up): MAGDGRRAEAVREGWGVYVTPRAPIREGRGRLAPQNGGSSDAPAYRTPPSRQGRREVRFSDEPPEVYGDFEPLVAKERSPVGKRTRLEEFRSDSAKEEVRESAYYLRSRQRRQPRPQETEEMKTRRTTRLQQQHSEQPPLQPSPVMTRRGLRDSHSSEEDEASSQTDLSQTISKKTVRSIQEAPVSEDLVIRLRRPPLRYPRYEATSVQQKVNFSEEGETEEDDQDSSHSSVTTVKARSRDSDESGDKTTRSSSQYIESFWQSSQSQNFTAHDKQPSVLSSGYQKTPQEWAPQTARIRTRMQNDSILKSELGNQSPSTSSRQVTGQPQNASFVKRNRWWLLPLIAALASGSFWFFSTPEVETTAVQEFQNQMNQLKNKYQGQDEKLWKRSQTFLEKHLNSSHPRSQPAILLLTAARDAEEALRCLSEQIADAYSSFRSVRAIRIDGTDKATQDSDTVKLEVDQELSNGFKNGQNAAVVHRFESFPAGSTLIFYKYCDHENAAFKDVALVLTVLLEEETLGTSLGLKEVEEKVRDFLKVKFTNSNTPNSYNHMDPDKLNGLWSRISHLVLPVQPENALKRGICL
Assay [10] concerns the target Alpha-bungarotoxin (Bungarus multicinctus) (UniProt P60615). The experiment in a line: alpha-bungarotoxin binders on microarray, profiling panel, artefact control for SMM control protein annotation, biochemical, small-molecule microarray, Alexa647 label, 635/667 nm fluorescence (AID 1117). The following applies: alpha-BTX-A647 binding fluorescence, higher = more signal.

In assay [11] the target is Albumin (Bos taurus) (UniProt P02769). The experiment in a line: bovine serum albumin binders on microarray, profiling panel, artefact control for SMM control protein annotation, biochemical, small-molecule microarray, Alexa647 label, 635/667 nm fluorescence (AID 1118).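 Note: score merges 667 nm emission intensity and signal-to-noise per printed compound spot.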 The following applies: BSA-A647 binding, fluorescence 635 nm, higher = more signal.
Albumin (Bos taurus), sequence (P02769 whole entry, looked up): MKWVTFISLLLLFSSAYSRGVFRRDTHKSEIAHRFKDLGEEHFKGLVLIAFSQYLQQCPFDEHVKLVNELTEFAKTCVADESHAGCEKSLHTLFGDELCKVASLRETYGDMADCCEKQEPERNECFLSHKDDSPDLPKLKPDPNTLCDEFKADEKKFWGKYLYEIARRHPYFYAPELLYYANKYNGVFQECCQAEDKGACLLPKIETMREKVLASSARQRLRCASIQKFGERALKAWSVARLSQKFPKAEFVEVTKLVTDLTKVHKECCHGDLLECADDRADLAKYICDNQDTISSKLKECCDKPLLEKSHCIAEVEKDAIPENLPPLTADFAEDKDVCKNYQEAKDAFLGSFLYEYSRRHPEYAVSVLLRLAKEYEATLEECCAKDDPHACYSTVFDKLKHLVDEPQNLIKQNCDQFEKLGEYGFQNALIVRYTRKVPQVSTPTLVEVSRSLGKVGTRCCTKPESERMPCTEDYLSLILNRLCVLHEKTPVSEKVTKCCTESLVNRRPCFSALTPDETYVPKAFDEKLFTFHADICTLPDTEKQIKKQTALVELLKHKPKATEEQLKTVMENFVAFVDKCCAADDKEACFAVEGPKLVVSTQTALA
Assay [12] can be described thus: small-molecule microarray binders of probe aXIP, primary screen, biochemical, NeuroSMM set, 635/667 nm fluorescence (AID 1119).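 Note: probe is the protein aXip251-270 applied at 1 µg/mL to compound-printed slides; binding of probe to printed compounds measured as 667 nm fluorescence plus signal to noise.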 The following applies: higher = more signal, called active from +8 up or from −8 down.
A short description of assay [13]: small-molecule binders of probe aNOTCH3, primary screen, biochemical, small-molecule microarray, 635/667 nm fluorescence (AID 1120).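 Note: probe is a biotin-tagged antibody raised against NOTCH3 rather than NOTCH3 protein; score merges spot fluorescence near 667 nm with spot signal to noise.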 The settings on record: higher = more signal.
Assay [14] is described as follows: small-molecule binders of probe aNOTCH2, primary screen, biochemical, small-molecule microarray, 635/667 nm fluorescence (AID 1121).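 Note: score merges feature fluorescence read at 667 nm with its signal to noise.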 The following applies: higher = more signal.
For assay [15], the target named is Carbonic anhydrase 2 (Homo sapiens) (UniProt P00918). As to the kind of experiment: CAII small-molecule binders, profiling panel, biochemical, small-molecule microarray, Alexa647-labelled CAII (AID 1122). The following applies: CAII-A647 binding fluorescence, higher = more signal.
A short description of assay [16]: COS7 lysate on small-molecule microarray, probe aHis, 635 nm (AID 1123).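 Note: z-score combines 667nm fluorescence intensity with signal-to-noise per printed compound spot.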 The following applies: COS7 cell lysate, fluorescence, higher = more signal.
Assay [17] can be described thus: compound binding in COS7 lysate, probe aLAP1, primary screen, cell lysate, small-molecule microarray (AID 1124).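 Note: lysate comes from COS7 cells expressing LAP1 and is applied at 0.3 µg/mL; score merges spot fluorescence near 667 nm with signal-to-noise over triplicate slides.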 The following applies: probe aLAP1, fluorescence, higher = more signal.
For assay [18], the system named is Sam68 (KHDRBS1). The experiment in a line: Sam68 small-molecule binders, primary screen, biochemical, small-molecule microarray, 635 nm fluorescence (AID 1125).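 Note: score merges 667 nm channel intensity with signal to noise over triplicate slides.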 The following applies: small-molecule microarray binding, higher = more signal.
The subject of assay [19] is Chordin-like protein 2 (CHRDL2). The experiment in a line: CHRDL2 small-molecule binders, primary screen, biochemical, small-molecule microarray, 635 nm fluorescence (AID 1126).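 Note: printed compound slides probed with Chrdl2 protein at 4 µg/mL for 1 h at 4 C; score merges 667 nm emission intensity with signal to noise over three replicate slides.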 The following applies: small-molecule microarray binding, fluorescence 635 nm; higher = more signal.
Assay [20] deals with Concanavalin-A (Canavalia ensiformis) (UniProt P02866). As to the kind of experiment: ConA small-molecule binders, primary screen, artefact control for SMM control protein annotation, biochemical, small-molecule microarray, Alexa647 label, 635 nm (AID 1127).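 Note: z combines 667 nm emission intensity with signal-to-noise across three replicate slides.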 The settings on record: ConA-A647 binding fluorescence, higher = more signal.
Concanavalin-A (Canavalia ensiformis), sequence (P02866 whole entry, looked up): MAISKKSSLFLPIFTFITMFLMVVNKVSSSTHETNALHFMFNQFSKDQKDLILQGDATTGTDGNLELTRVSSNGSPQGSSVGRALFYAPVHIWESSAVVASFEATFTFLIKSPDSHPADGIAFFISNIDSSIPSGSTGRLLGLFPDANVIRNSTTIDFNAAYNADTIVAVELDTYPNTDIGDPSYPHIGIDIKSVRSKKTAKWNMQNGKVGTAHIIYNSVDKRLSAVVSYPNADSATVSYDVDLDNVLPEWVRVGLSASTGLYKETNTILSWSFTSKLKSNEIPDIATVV

The source made the active and inactive calls.

Alpha-bungarotoxin (Bungarus multicinctus), sequence (P60615 whole entry, looked up): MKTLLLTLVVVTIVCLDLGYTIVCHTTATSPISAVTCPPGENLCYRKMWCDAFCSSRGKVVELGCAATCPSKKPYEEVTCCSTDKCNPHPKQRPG
Left-right determination factor 2 (Homo sapiens), sequence (O00292 whole entry, looked up): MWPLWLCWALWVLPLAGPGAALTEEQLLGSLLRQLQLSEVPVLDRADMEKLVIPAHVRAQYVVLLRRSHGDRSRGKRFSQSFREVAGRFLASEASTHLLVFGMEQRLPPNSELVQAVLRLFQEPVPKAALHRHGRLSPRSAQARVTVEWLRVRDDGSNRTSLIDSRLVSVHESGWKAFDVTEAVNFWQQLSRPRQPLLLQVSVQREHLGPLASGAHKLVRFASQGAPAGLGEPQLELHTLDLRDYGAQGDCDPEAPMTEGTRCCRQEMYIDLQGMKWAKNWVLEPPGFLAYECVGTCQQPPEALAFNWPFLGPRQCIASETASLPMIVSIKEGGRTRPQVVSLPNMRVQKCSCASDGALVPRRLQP

Turning to `CC(C)C(=C=CC[C@@H](O)c1cccc(OCCO)c1)C[C@@H](O)COCc1ccccc1`, the composite z-score in assay [1] was -0.83; in [3], 0.136; in assay [4], 0.275; in assay [5], 0.265; in assay [6] it was -0.141; in assay [7], 0.0469. Besides, the composite z-score in [8] was -0.298; in [9], 0.0535; in assay [10], 0.0211; in [11], 0.15; in assay [13], -0.0708; in assay [14], -0.0865. The composite z-score was 0.763 in [15]; 0.75 in [16]; 0.102 in assay [17]; -0.0876 in assay [18]; -0.456 in assay [19]; 0.346 in assay [20]. This compound gave a z-score in assay [2] of -0.0464. The composite Z-score in assay [12] is -1.39 (inactive).

Turning to `COCCOC(=O)N1C(=O)[C@@]2(c3cc(C#CCC(C(=O)OC)C(=O)OC)ccc31)[C@H](C(=O)NC[C@H](O)c1ccccc1)[C@H]1C(=O)O[C@H](c3ccccc3)[C@H](c3ccccc3)N1[C@@H]2c1ccc(OCCO)cc1`, the composite z-score is 1.36 in [1]; 0.793 in assay [3]; 1.39 in assay [4]; -0.0628 in assay [5]; -0.0792 in assay [6]; 0.0141 in assay [7]. Also, the composite z-score is -0.367 in assay [8]; 0.314 in assay [9]; 0.973 in assay [10]; 0.45 in assay [11]; 0.0899 in [13]; -0.099 in [14]. The composite z-score in [15] amounted to 0.521; in assay [16] it was 1.66; in [17] it was 0.257; in assay [18], 1.3; in assay [19], 1.13; in [20], 1.14. This compound had a z-score in [2] of -1.92. Also, in assay [12], the composite Z-score is 1.02 (inactive).

For the compound `COc1ccc(C(=O)Nc2cccc(CN3C(=O)[C@@]4(O[C@@H](CC(=O)N(CCO)Cc5ccccc5)[C@H]([Si](C)(C)c5ccc(OC)cc5)[C@H]4C)c4ccccc43)c2)cc1`, the composite z-score in assay [1] is 1.18; in [3], 0.344; in assay [4], 0.822; in assay [5] it was -0.0254; in assay [6] it was -0.187; in assay [7], -0.206. The composite z-score in [8] was -0.38; in [9], 1.12; in assay [10], 0.681; in assay [11] it was 0.441; in assay [13] it was -0.122; in assay [14], -0.0868. Besides, the composite z-score was determined as 0.56 in [15]; 1.56 in assay [16]; 0.229 in assay [17]; 1.19 in [18]; 0.351 in assay [19]; 0.601 in [20]. This compound also gave a z-score in [2] of -3.89. In addition, the composite Z-score in assay [12] was 0.799 (inactive).

Turning to `CN(C)CCCC[C@@H]1NC(=O)[C@@H]2C[C@H](C(=O)O)[C@H](c3cccc(OCCO)c3)N2C1=O`, the composite z-score in assay [1] was -0.927; in assay [3], -0.43; in assay [4], -0.832; in assay [5], -0.238; in [6] it was -0.0179; in assay [7] it was -0.0793. For the same compound, the composite z-score in [8] was -0.375; in [9], -0.657; in assay [10] it was -0.676; in assay [11], 0.0812; in assay [13] it was -0.0914; in assay [14], -0.116. The composite z-score in assay [15] is 0.198; in [16] it was 0.491; in assay [17] it was -0.0644; in [18], -0.936; in [19], 0.217; in assay [20], 0.567. In addition, the z-score in [2] was -0.282. The composite Z-score in [12] is 0.627 (inactive).

`C=C/C=C/[C@@H]1C(=C)CN([C@@H](Cc2ccccc2)C(=O)OC)[C@H]1[C@@H](O)Cc1ccccc1`: the composite z-score in assay [1] is 1.17; in assay [3], 0.201; in [4] it was 0.241; in assay [5], -0.547; in assay [6], -0.107; in assay [7], -0.138. Besides, the composite z-score is 0.0924 in assay [8]; 0.309 in [9]; 0.325 in [10]; 0.0797 in assay [11]; -0.0343 in [13]; -0.115 in [14]. Besides, the composite z-score was 0.311 in assay [15]; 1.07 in assay [16]; 0.137 in [17]; 1.09 in assay [18]; 0.177 in [19]; 0.861 in assay [20]. In assay [2], this compound registered a z-score of -0.622. In addition, the composite Z-score in assay [12] is 0.3 (inactive).

Source of the values: PubChem BioAssay.
